Data published in the supplement of paper PMC11732987, “Enantioselective OTUD7B fragment discovery through chemoproteomics screening and high-throughput optimisation” (Communications Chemistry, 2025).

Columns and labels:
Experiment in all cases: log2 ratio of Biotin-Ahx-Ub-VS probe labelling (compound/DMSO); higher = less target engagement, active = hit call of the paper (q ≤ 0.05, log2 ratio ≤ -1)
Conditions in all cases: treatment time: 3 h
[1] = compound: CN(Cc1cccc(Br)c1)C(=O)CCl
In short: (§1)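 Compound at 50 or 200 µM, or DMSO, was applied for 3 h in triplicate to HEK293T lysate (495 µg per sample, Tris/CHAPS/IGEPAL buffer with protease inhibitors), after which Biotin-Ahx-Ub-VS was added at 0.5 µM final for 1 h. The labelled DUBs were pulled down with NeutrAvidin, digested with LysC and trypsin, and run by diaPASEF LC-MS/MS. Ratios are averaged base-two logs of compound over DMSO from median-normalised label-free quantities by unpaired t-test, counting only proteins with at least 2 unique peptides.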

[2] = compound: CN(Cc1cccc(OCc2ccccc2C)c1)C(=O)CCl
In short: as §1

[3] = compound: CN(Cc1ccccc1)C(=O)CCl
In short: as §1

[4] = compound: COc1ccc(CN(C)C(=O)CCl)cc1
In short: as §1

[5] = compound: COc1cccc(CN(CCCc2ccccc2)C(=O)CCl)c1
In short: as §1

[6] = compound: ClCC(=O)N1CCc2cc(Cl)c(Cl)cc2C1
In short: as §1

[7] = compound: ClCC(=O)N1CCc2nc(ncc2C1)-c1ccccc1
In short: as §1

[8] = compound: ClCC(=O)N1CCc2nocc2C1
In short: as §1

[9] = compound: ClCC(=O)N1CCc2scc(Br)c2C1
In short: as §1

[10] = compound: ClCC(=O)NC(C1CCCC1)c1cccs1
In short: as §1

Measured: log2 ratio of Biotin-Ahx-Ub-VS probe labelling

USP12 (UniProt O75317)
UniProt O75317, sequence (O75317 whole entry): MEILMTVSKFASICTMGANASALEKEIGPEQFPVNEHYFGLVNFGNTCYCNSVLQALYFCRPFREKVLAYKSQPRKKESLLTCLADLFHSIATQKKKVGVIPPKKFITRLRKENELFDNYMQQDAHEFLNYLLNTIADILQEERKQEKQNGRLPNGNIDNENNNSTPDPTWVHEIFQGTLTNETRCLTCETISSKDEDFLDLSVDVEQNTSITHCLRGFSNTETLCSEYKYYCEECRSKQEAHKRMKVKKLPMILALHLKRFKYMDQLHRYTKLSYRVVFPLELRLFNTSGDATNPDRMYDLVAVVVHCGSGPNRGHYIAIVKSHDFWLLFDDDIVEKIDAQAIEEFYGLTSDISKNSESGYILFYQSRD
active: [6]; compound concentration: 200uM -2.18
inactive: [1]; compound concentration: 50uM -0.144 | [1]; compound concentration: 200uM -0.188 | [2]; compound concentration: 50uM -0.484 | [2]; compound concentration: 200uM -0.602 | [3]; compound concentration: 50uM -0.0519 | [3]; compound concentration: 200uM -0.89 | [4]; compound concentration: 50uM -0.0378 | [4]; compound concentration: 200uM -0.439 | [5]; compound concentration: 50uM -0.477 | [5]; compound concentration: 200uM -0.852 | [6]; compound concentration: 50uM -0.202 | [7]; compound concentration: 50uM 0.154 | [7]; compound concentration: 200uM -0.813 | [8]; compound concentration: 50uM -0.195 | [8]; compound concentration: 200uM -0.415 | [9]; compound concentration: 50uM 0.0837 | [9]; compound concentration: 200uM -0.475 | [10]; compound concentration: 50uM 0.0281 | [10]; compound concentration: 200uM -0.0926

UCHL3 (UniProt P15374)
UniProt P15374, sequence (P15374 whole entry): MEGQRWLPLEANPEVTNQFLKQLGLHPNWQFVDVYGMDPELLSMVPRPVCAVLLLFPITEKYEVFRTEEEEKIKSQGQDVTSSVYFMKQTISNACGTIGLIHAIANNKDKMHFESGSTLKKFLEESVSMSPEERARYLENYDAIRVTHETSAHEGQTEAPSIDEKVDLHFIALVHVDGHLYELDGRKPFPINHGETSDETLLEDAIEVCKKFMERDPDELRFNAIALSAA
inactive: [1]; compound concentration: 50uM -0.149 | [1]; compound concentration: 200uM -0.181 | [2]; compound concentration: 50uM -0.479 | [2]; compound concentration: 200uM -0.262 | [3]; compound concentration: 50uM -0.409 | [3]; compound concentration: 200uM -0.314 | [4]; compound concentration: 50uM -0.297 | [4]; compound concentration: 200uM -0.108 | [5]; compound concentration: 50uM -0.15 | [5]; compound concentration: 200uM -0.296 | [6]; compound concentration: 50uM -0.0194 | [6]; compound concentration: 200uM -0.59 | [7]; compound concentration: 50uM -0.0966 | [7]; compound concentration: 200uM -0.705 | [8]; compound concentration: 50uM -0.331 | [8]; compound concentration: 200uM -0.399 | [10]; compound concentration: 50uM -0.0539 | [10]; compound concentration: 200uM -0.088
active: [9]; compound concentration: 50uM -1.73 | [9]; compound concentration: 200uM -4.16

OTUD7B (UniProt Q6GQQ9)
UniProt Q6GQQ9, sequence (Q6GQQ9 whole entry): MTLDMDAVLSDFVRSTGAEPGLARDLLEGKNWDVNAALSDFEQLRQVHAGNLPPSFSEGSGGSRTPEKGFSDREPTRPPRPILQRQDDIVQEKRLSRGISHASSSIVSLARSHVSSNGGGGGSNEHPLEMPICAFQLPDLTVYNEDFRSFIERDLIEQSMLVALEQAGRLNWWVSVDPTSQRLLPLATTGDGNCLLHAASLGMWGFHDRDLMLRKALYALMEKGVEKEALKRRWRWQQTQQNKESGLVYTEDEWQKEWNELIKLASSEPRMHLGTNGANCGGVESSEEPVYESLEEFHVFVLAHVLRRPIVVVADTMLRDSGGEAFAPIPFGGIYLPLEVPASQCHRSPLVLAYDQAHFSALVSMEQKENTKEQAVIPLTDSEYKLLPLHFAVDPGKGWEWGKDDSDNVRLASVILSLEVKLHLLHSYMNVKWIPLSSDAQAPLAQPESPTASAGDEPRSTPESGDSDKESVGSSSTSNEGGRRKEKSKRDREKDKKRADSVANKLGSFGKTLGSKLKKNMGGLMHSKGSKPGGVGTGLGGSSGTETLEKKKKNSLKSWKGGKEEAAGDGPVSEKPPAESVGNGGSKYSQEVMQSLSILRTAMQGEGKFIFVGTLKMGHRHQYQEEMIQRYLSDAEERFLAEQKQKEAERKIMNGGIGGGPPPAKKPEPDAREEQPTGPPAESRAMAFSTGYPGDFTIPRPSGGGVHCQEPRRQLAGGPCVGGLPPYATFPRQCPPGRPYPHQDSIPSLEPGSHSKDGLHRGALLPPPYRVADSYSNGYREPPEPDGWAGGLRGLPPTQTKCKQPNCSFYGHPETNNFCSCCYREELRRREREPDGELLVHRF
inactive: [1]; compound concentration: 50uM -0.428 | [2]; compound concentration: 50uM -0.878 | [3]; compound concentration: 50uM -0.664 | [4]; compound concentration: 50uM -0.435 | [4]; compound concentration: 200uM -0.811 | [5]; compound concentration: 50uM -0.145 | [5]; compound concentration: 200uM -0.385 | [6]; compound concentration: 50uM -0.244 | [7]; compound concentration: 50uM -0.213 | [9]; compound concentration: 50uM -0.654 | [10]; compound concentration: 50uM -0.987
active: [1]; compound concentration: 200uM -1.07 | [2]; compound concentration: 200uM -2.2 | [3]; compound concentration: 200uM -1.45 | [6]; compound concentration: 200uM -1.67 | [7]; compound concentration: 200uM -1.67 | [8]; compound concentration: 50uM -1.21 | [8]; compound concentration: 200uM -3.03 | [9]; compound concentration: 200uM -2.61 | [10]; compound concentration: 200uM -2.95

UniProt Q9P2H5
UniProt Q9P2H5, sequence (Q9P2H5 whole entry): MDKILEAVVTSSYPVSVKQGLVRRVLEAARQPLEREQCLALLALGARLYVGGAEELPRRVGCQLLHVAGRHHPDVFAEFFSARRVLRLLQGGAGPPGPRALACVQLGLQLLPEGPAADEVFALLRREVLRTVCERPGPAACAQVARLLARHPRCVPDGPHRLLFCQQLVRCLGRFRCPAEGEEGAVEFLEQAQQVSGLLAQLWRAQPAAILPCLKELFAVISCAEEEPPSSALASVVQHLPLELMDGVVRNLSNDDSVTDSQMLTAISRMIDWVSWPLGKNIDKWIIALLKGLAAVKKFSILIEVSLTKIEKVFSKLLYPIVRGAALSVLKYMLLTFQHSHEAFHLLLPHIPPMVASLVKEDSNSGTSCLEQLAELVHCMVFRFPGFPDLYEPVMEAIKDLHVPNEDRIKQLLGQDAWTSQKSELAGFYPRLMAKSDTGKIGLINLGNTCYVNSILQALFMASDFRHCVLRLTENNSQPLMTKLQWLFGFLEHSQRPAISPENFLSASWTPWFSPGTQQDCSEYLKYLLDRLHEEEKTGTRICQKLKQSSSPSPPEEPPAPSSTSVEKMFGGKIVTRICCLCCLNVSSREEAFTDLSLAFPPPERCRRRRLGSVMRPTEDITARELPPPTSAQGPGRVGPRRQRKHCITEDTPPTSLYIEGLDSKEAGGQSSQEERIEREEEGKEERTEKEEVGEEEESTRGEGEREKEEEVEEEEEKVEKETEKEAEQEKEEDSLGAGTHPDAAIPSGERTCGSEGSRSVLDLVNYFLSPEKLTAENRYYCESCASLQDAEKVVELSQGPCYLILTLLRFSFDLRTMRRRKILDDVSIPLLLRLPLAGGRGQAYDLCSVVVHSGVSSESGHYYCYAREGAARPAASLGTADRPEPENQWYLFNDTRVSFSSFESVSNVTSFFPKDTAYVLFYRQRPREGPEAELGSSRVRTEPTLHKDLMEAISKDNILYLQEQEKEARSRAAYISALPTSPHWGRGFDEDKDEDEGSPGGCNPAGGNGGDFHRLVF
inactive: [1]; compound concentration: 50uM 0.0586 | [1]; compound concentration: 200uM -0.355 | [2]; compound concentration: 50uM -0.626 | [2]; compound concentration: 200uM -0.327 | [3]; compound concentration: 50uM -0.0969 | [3]; compound concentration: 200uM -0.154 | [4]; compound concentration: 50uM -0.301 | [4]; compound concentration: 200uM -0.182 | [5]; compound concentration: 50uM -0.114 | [5]; compound concentration: 200uM -0.29 | [6]; compound concentration: 50uM -0.263 | [6]; compound concentration: 200uM -0.82 | [7]; compound concentration: 50uM 0.133 | [7]; compound concentration: 200uM -0.449 | [8]; compound concentration: 50uM -0.415 | [8]; compound concentration: 200uM -0.273 | [9]; compound concentration: 50uM -0.192 | [9]; compound concentration: 200uM -0.595 | [10]; compound concentration: 50uM 0.156 | [10]; compound concentration: 200uM 0.0366
